Assay [1] is described as follows: Caspase-3/7 induction in CHO-K1 cells by small molecules, qHTS assay (AID 1346980). Note: nearly all actives have a fitted effect of over 15% in size. In short, it runs like this: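 Wild-type CHO-K1 cells exposed to compounds for 17hr at 37 C, 5% CO2. Caspase-3/7 activity then measured by Caspase-Glo 3/7 luminescence after 30min at room temperature.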
A general note: qHTS replaces the single test concentration by a dilution series.

Assay [2] in a line: Caspase-3/7 induction in HepG2 cells by small molecules, qHTS cell viability counter screen (AID 1346981). Note: series mostly up to about 92 µM; nearly all actives have a fitted effect of over 30% in size. In short, it runs like this: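 Wild-type HepG2 cells (2,000/well) were allowed to settle for 5 hr at 37 C, 5% CO2, then dosed with compounds in DMSO by pin transfer. After 16 hr at 37 C, CellTiter-Fluor was added and fluorescence read 1 hr later.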
Assay [3] has as its target Nuclear receptor subfamily 1 group I member 2 (Homo sapiens) (UniProt O75469). Briefly: Human pregnane X receptor (PXR) small molecule agonists, qHTS assay (AID 1346982). Note: nearly all actives have a fitted effect of over 35% in size. Note: potency is the fitted concentration of half-maximal effect. In short, it runs like this: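 PXR-Luc HepG2 cells (CYP3A4 promoter-driven luciferase) were seeded in medium with 5% charcoal-stripped FBS, left 5 hr at 37 C, then exposed to compounds in DMSO for 24 hr. Luminescence was read after ONE-Glo addition.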

Assay [4] has as its target Acetylcholinesterase (Homo sapiens) (UniProt P22303). Briefly: Acetylcholinesterase (AChE) small molecule antagonists: colormetric cell-based qHTS assay (AID 1347395; calls by dose curve; note: nearly all actives have a fitted effect of over 30% in size; note: potency is the fitted concentration of half-maximal effect). In short, it runs like this: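 In this cell-based qHTS, attached SH-SY5Y cells were treated with test chemicals for 30 min, after which acetylthiocholine hydrolysis was followed by DTNB colour development over 90 min at 37 C.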

Assay [5] has the same target. Briefly: Acetylcholinesterase (AChE) small molecule antagonists: enzyme-based qHTS assay (AID 1347397; calls by dose curve; note: nearly all actives have a fitted effect of over 55% in size). The note with it: Potency: AChE enzyme activity inhibition. In short, it runs like this: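 Recombinant human AChE (50 mU/mL) preincubated with compound 30 min at room temperature; acetylthiocholine plus DTNB then added, and thiocholine formation read colorimetrically after 10 min at room temperature. DMSO served as vehicle control.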

Assay [6] has the same target. Briefly: Acetylcholinesterase (AChE) small molecule antagonists: fluorescence cell-based qHTS assay (AID 1347398; calls by dose curve; note: nearly all actives have a fitted effect of over 50% in size). The note with it: Potency: AChE activity. In short, it runs like this:
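SH-SY5Y cells (2000/well), attached overnight, incubated with compound 30 min at 37 C. Acetylthiocholine plus Thiolite Green then added for 40 min at room temperature. Thiocholine fluorescence (Ex/Em 490/520 nm) reports cellular AChE activity.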

Assay [7] has the same target. Briefly: Acetylcholinesterase (AChE) small molecule antagonists: enzyme-based qHTS assay with human liver microsomes (AID 1347399; calls by dose curve; note: nearly all actives have a fitted effect of over 60% in size). The note with it: Potency: qHTS inhibition. In short, it runs like this: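 Recombinant human AChE (50 mU/mL in the enzyme mix) and human liver microsomes (0.25 mg/mL final) were preincubated with compound and NADPH (0.25 mg/mL final) for 30 min at 37 C. Acetylthiocholine/DTNB was then added; thiocholine was read colorimetrically after 10 min at room temperature.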

The target of assay [8] is Cytochrome P450 2C19 (Homo sapiens) (UniProt P33261). Briefly: Cytochrome P450 Family 2 Subfamily C Member 19 (CYP2C19) small molecule antagonists: luciferase reporter qHTS assay (AID 1671197). Note: nearly all actives have a fitted effect of over 65% in size. Note: potency is the fitted concentration of half-maximal effect. In short, it runs like this: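 P450-Glo CYP2C19 screening system; proluciferin substrate; DMSO compound stocks; 10 min RT preincubation; NADPH regeneration, 1 h at 37C; luciferin detection reagent, 20 min RT; luminescence as RLU.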
A general note: A reporter such as luciferase makes a cellular process visible.

The target in assay [9] is Cytochrome P450 2C9 (Homo sapiens) (UniProt P11712). Briefly: Cytochrome P450 Family 2 Subfamily C Member 9 (CYP2C9) small molecule antagonists: luciferase reporter qHTS assay (AID 1671198). Note: nearly all actives have a fitted effect of over 50% in size. Note: potency is the fitted concentration of half-maximal effect. In short, it runs like this: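 P450-Glo proluciferin substrate with CYP2C9 enzyme; 10 min RT preincubation, then NADPH regeneration 1 h at 37C; luciferin detection reagent 20 min RT, luminescence in relative luminescence units.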

For assay [10], the target named is Cytochrome P450 1A2 (Homo sapiens) (UniProt P05177). Briefly: Cytochrome P450 Family 1 Subfamily A Member 2 (CYP1A2) small molecule antagonists: luciferase reporter qHTS assay (AID 1671199). Note: nearly all actives have a fitted effect of over 50% in size. Note: potency is the fitted concentration of half-maximal effect. In short, it runs like this:
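Human CYP1A2 activity measured with a P450-Glo proluciferin substrate; compounds in DMSO preincubated 10 min at room temperature with enzyme-substrate mix, then NADPH regeneration system added for 1 h. Luciferin detection reagent, 20 min, luminescence read.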

Assay [11] has as its target Voltage-gated inwardly rectifying potassium channel KCNH2 (Homo sapiens) (UniProt Q12809). Briefly: Human Ether-a-go-go-Related Gene (hERG) channel small molecule antagonists: fluorescence cell-based qHTS assay (AID 1671200).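 Note: hERG-expressing U2OS cells given a thallium stimulus after FluxOR II dye loading; series mostly up to about 77 µM; nearly all actives have a fitted effect of over 50% in size.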 In short, it runs like this: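 Cell line hERG-U2OS; dye FluxOR II, 1 h RT dark; Tl+ stimulus; ex 480/em 540 nm, read each second for 2 min.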
In general terms: The hERG channel carries a current that helps repolarise heart muscle cells.

In assay [12] the target is Cytochrome P450 2D6 (Homo sapiens) (UniProt P10635). Briefly: Cytochrome P450 Family 2 Subfamily D Member 6 (CYP2D6) small molecule antagonists: luciferase reporter qHTS assay (AID 1671196). Note: nearly all actives have a fitted effect of over 50% in size. Note: potency is the fitted concentration of half-maximal effect. In short, it runs like this: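 CYP2D6 enzyme–substrate mix was held with compound for 10 min at room temperature, then NADPH regeneration solution was added and the reaction ran 1 h at room temperature. Luciferin product was detected by luminescence after 20 min with detection reagent.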

For assay [13], the target named is Cytochrome P450 3A4 (Homo sapiens) (UniProt P08684). Briefly: Cytochrome P450 Family 3 Subfamily A Member 4 (CYP3A4) small molecule antagonists: luciferase reporter qHTS assay (AID 1671201). In short, it runs like this:
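Room-temperature assay throughout: 10 min compound–enzyme/substrate preincubation, 1 h reaction after NADPH regeneration solution, 20 min detection. Luciferin formed from proluciferin substrate is quantified by luminescence.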

Here are results for 13 compounds from PubChem BioAssay (Tox21).

Several values for one entry are separate records, joined by “and”; a condition that tells them apart may be missing. Equal values may be shown once. Records with an inconclusive call do not appear. Where a structure was tested more than once in an assay, its records may differ in their call. Activity calls are given as the source filed them. Unless noted, calls come from the whole dose curve; as a rule, active = well fitted curve in the direction sought with a large enough effect in the repeat runs; inconclusive = weak or mixed curves; inactive = no such curve, though single readings can be large; an effect the other way counts as inactive or inconclusive.

Sequence of Acetylcholinesterase (Homo sapiens) (P22303 whole entry, looked up): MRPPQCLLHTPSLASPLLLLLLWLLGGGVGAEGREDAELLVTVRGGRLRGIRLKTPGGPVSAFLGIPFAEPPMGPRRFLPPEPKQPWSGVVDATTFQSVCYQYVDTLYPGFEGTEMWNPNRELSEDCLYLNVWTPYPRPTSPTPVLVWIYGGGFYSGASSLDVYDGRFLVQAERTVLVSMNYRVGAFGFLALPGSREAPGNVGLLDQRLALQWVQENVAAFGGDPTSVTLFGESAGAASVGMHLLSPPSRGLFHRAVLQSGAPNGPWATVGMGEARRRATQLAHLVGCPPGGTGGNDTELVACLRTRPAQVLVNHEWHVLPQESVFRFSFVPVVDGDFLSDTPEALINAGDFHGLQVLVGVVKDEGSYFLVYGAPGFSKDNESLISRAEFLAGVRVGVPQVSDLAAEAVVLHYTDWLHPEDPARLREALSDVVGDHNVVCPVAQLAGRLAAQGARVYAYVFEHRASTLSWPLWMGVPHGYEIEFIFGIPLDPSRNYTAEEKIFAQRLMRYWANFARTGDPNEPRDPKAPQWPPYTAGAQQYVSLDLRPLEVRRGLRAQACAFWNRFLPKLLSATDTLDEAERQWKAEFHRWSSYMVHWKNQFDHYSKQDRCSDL
Sequence of Cytochrome P450 2C9 (Homo sapiens) (P11712 whole entry, looked up): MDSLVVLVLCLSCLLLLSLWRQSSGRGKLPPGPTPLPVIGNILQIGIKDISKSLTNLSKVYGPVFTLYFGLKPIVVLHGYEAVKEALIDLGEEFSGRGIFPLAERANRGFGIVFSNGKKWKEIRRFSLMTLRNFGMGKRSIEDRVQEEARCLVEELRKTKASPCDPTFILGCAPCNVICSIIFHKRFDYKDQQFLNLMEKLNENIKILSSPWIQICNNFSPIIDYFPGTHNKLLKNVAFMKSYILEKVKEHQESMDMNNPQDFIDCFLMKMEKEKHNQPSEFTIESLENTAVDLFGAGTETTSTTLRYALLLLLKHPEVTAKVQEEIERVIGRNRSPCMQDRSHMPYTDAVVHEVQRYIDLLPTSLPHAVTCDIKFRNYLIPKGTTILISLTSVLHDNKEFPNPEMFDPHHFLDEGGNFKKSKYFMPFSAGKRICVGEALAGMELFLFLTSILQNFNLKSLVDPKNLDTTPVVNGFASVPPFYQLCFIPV
Sequence of Nuclear receptor subfamily 1 group I member 2 (Homo sapiens) (O75469 whole entry, looked up): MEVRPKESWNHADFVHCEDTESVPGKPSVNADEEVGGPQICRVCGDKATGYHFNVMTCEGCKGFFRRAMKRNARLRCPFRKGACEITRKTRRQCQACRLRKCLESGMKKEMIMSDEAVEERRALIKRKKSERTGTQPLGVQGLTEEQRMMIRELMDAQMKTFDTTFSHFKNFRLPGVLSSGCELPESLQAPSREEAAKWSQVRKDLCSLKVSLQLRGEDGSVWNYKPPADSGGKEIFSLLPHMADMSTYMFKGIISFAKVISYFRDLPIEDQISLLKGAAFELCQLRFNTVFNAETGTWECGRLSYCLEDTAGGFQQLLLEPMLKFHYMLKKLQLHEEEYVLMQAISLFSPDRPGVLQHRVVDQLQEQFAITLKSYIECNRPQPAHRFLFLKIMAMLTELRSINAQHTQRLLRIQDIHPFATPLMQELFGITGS
Sequence of Cytochrome P450 2C19 (Homo sapiens) (P33261 whole entry, looked up): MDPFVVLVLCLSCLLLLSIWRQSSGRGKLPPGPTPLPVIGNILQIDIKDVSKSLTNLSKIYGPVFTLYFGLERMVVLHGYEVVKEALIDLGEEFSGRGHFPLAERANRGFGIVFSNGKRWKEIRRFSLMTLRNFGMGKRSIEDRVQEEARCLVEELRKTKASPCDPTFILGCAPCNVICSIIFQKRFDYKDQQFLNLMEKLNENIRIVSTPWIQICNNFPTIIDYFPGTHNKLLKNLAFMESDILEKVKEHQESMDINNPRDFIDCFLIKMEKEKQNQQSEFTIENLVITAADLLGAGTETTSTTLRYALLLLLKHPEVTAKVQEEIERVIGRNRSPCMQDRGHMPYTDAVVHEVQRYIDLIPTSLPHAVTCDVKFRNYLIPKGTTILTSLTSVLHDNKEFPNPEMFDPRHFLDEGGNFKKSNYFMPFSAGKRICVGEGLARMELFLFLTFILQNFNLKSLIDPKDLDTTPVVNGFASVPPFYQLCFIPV
Sequence of Cytochrome P450 1A2 (Homo sapiens) (P05177 whole entry, looked up): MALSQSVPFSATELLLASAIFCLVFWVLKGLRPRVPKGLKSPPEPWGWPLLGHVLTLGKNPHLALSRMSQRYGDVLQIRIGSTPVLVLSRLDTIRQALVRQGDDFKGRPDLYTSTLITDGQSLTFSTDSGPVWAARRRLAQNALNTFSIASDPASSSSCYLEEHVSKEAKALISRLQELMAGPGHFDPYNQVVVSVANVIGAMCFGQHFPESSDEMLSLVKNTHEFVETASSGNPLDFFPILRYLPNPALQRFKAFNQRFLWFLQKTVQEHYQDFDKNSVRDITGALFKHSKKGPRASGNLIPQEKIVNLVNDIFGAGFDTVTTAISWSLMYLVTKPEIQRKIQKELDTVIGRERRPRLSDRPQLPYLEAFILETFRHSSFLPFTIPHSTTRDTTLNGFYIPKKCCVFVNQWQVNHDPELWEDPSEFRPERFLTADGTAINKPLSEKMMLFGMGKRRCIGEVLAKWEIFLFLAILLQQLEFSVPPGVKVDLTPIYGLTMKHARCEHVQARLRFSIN
Sequence of Voltage-gated inwardly rectifying potassium channel KCNH2 (Homo sapiens) (Q12809 whole entry, looked up): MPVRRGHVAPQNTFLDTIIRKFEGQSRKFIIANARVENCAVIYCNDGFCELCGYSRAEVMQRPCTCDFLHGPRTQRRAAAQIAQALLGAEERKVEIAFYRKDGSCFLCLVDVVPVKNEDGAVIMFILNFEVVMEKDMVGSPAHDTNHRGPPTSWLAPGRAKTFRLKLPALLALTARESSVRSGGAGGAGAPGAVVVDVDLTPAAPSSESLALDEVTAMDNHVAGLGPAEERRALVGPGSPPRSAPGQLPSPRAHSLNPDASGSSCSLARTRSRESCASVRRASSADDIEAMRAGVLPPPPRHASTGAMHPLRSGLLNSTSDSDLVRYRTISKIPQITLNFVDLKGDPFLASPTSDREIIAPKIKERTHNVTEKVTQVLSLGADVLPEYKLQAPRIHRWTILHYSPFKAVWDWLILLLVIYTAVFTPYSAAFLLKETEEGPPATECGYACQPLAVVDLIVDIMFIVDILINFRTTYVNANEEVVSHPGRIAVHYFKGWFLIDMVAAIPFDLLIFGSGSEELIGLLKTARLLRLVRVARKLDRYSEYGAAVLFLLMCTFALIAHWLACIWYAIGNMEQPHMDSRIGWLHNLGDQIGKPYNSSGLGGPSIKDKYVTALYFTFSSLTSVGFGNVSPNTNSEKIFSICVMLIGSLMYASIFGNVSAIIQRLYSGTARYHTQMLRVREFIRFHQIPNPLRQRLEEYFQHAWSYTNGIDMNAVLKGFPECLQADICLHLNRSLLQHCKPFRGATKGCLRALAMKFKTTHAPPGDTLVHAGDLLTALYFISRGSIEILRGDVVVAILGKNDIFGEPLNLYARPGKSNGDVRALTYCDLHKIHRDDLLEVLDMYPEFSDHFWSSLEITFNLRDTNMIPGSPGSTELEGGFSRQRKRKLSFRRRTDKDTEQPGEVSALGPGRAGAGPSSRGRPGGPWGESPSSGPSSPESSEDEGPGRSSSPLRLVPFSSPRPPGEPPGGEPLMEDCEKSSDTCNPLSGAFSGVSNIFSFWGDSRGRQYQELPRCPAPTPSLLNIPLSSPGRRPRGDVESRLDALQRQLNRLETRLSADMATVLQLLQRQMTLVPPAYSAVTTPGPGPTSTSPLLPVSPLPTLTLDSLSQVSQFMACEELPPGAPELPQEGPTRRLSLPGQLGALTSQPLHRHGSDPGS
Sequence of Cytochrome P450 3A4 (Homo sapiens) (P08684 whole entry, looked up): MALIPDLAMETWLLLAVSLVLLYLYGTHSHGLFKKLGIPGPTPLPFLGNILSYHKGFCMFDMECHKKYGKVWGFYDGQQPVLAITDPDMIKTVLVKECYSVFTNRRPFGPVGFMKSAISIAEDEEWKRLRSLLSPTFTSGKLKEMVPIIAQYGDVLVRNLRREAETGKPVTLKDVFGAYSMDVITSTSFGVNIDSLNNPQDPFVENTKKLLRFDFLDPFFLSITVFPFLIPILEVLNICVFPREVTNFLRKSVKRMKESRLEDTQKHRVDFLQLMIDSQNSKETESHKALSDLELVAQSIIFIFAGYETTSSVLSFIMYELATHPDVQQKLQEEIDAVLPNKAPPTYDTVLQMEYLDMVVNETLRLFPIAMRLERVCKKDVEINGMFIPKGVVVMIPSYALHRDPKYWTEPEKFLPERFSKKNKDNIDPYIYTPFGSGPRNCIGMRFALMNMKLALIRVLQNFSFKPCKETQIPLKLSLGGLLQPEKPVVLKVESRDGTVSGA
Sequence of Cytochrome P450 2D6 (Homo sapiens) (P10635 whole entry, looked up): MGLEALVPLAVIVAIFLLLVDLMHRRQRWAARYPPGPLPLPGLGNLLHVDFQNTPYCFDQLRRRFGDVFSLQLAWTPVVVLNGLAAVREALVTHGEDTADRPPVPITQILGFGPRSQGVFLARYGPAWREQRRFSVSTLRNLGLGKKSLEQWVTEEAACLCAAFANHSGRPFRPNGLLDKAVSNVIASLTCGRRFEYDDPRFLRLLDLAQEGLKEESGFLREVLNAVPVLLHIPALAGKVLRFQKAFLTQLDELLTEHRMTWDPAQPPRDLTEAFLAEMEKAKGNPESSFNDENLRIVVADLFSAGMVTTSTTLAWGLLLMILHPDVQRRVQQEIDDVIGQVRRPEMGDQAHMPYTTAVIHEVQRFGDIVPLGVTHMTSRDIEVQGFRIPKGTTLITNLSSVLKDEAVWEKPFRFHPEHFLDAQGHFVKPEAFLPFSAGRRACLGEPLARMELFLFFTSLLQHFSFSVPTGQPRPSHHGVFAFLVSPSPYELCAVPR

In the case of `Nc1ccc(Br)cc1`, the compound was classed as inactive in assay [1]. Moreover, the Potency entry in [2], in assay [3], in assay [4], in [5], in [6] and in [7] was “inactive” in each case. In addition, in assay [11], the Potency entry was “inactive”. For the same compound, the Potency in assay [8] was 50.2 µM (active) and 39.9 µM (active); in assay [9], 35.5 µM (active) and 35.6 µM (active); in assay [10], 44.8 µM (active).
As for `C=CC(N)=O`, the compound was classed as inactive in assay [1]. In addition, the Potency result in [2], in assay [3] and in assay [9] was “inactive” in each case. Besides, in [10], the Potency was 35.7 µM (active) and inactive.
Regarding `O=S(=O)(c1ccc(Cl)cc1)c1cc(Cl)c(Cl)cc1Cl`, the compound was called inactive in assay [1]. In addition, the Potency entry in [2], in [4], in assay [5], in assay [6], in assay [7] and in assay [12] was “inactive” in each case. The Potency entry in [11] and in assay [13] was “inactive” each time. Further, the Potency in assay [3] was 30.6 µM (active); in assay [8], 251 nM (active) and 252 nM (active); in assay [9], 28.3 µM (active).
On to `CC(NC(C)(C)C)C(=O)c1cccc(Cl)c1` (configuration not stated), for which the outcome in assay [1] was inactive. The Potency entry in assay [2], in assay [9], in [10] and in [13] was “inactive” in each case.
With `COC(=O)NS(=O)(=O)c1ccc(N)cc1`, the compound was called inactive in [1]. Also, the Potency result in [2], in assay [3], in assay [4], in assay [5], in [6] and in assay [7] was “inactive” in each case. For the same compound, the Potency result in assay [12], in assay [10], in [11] and in assay [13] was “inactive” each time. Moreover, in assay [8], the Potency was 71.3 µM (active) and inactive.
With `CCNc1nc(NC(C)C)nc(SC)n1`, in assay [1], the outcome was inactive. Moreover, the Potency result in assay [2], in [4], in [5], in [6], in [7] and in assay [12] was “inactive” throughout. Further, the Potency entry in assay [9], in assay [11] and in assay [13] was “inactive” in each case. Further, the Potency was 54.8 µM (active) and 24.3 µM (active) in assay [3]; 8.02 µM (active) and 11.2 µM (active) in assay [10].
`c1ccc(OP(Oc2ccccc2)Oc2ccccc2)cc1`: the outcome in [1] was inactive. Besides, the Potency result in assay [2], in assay [3], in assay [4], in [5], in [6] and in assay [7] was “inactive” throughout. For the same compound, the Potency result in [12], in [9], in [10], in [11] and in assay [13] was “inactive” throughout.
Regarding `Oc1ccccc1Cl`, the outcome in assay [1] was inactive. In addition, the Potency result in assay [2], in [3], in [4], in assay [5], in assay [6] and in [7] was “inactive” throughout. Further, the Potency result in assay [12], in [8], in [9], in assay [11] and in assay [13] was “inactive” in each case.
For the compound `BrCCBr`, in [1], the compound was classed as inactive. The Potency result in assay [2], in assay [3], in [4], in [5], in [6] and in assay [7] was “inactive” in each case. In addition, the Potency entry in assay [9], in assay [11] and in assay [13] was “inactive” each time. The Potency in assay [12] is 43.6 µM (active) and inactive; in assay [8], 69.1 µM (active) and inactive; in assay [10], 30.9 µM (active) and inactive.
`c1ccc2c(c1)oc1ccccc12`: the call in assay [1] was inactive. Moreover, the Potency entry in [2], in assay [3], in assay [4], in assay [5], in assay [6] and in [7] was “inactive” in each case. Besides, the Potency entry in [12] and in assay [13] was “inactive” each time. Also, the Potency in [8] is 40.5 µM (active); in assay [9], 36.1 µM (active) and inactive; in assay [10], “inactive and 10 µM (active)”.
As to `CC(C)OC(=O)Nc1ccccc1`, the compound was classed as inactive in assay [1]. Further, the Potency entry in assay [2], in [4], in assay [5], in [6], in assay [7] and in [12] was “inactive” each time. The Potency result in assay [11] and in [13] was “inactive” each time. Also, the Potency is 38.6 µM (active) in assay [3]; 40 µM (active) in assay [8]; 28.3 µM (active) and 39.9 µM (active) in [10].
In the case of `c1cc2c3c(cccc3c1)CC2`, the call in [1] was inactive. Moreover, the Potency entry in assay [2], in [3], in assay [5], in [6], in assay [7] and in [12] was “inactive” throughout. The Potency entry in assay [9], in [11] and in assay [13] was “inactive” in each case. For the same compound, the Potency in [4] was 36.5 µM (active) and inactive; in assay [8], 45.9 µM (active) and inactive.
In the case of `COc1ccc2c3c1O[C@H]1[C@@H](O)C=C[C@H]4[C@@H](C2)N(C)CC[C@@]341`, the call in [1] was inactive. Moreover, the Potency entry in [2], in assay [3], in assay [4], in assay [5], in assay [6] and in [7] was “inactive” throughout. Also, the Potency result in assay [8], in assay [9], in assay [10], in assay [11] and in assay [13] was “inactive” each time.
